Source: PubChem BioAssay (National Center for Advancing Translational Sciences (NCATS))
IMPase cell inh – cell-permeable inhibitors of inositol monophosphatase (IMPase); P97697; CHO-M1 cells, IP1 accumulation, HTRF TR-FRET ratio; inhibition (IP1 accumulation), % at 46.1 µM; 120,000 tested, under 10 active; AID 901; active = well fitted curve in the direction sought with a large enough effect in the signal ratio, not every such curve was filed as active; inconclusive = small, poorly fitted or top-dose-only effect, or a change in a side signal; inactive = no such curve, though single readings can be large or run the other way; the % refers to the signal ratio;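 note: cells stimulated with carbachol in lithium chloride buffer; plate controls were DMSO basal wells for no effect and reference inhibitor wells for full effect; higher means more IMPase inhibition seen as more IP1 and lower FRET ratio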
Target sequence (P97697 whole entry, looked up): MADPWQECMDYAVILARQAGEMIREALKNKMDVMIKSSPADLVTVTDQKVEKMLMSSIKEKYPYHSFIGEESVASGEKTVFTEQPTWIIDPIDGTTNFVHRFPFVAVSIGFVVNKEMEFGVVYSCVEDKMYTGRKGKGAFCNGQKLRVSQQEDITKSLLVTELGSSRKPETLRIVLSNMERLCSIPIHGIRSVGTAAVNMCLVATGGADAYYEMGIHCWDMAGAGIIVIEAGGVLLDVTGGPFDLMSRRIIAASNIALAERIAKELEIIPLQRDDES
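Elevated IP1 in lysates lowers TR-FRET signal (665/620 ratio and 620 channel reported). Cells were CHO-M1, given carbachol (50 uM as added) plus 50mM LiCl, pH 7.4, 30 min, 37C; compounds titrated up to 46 uM; AC50 by Hill equation.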
NPSR antagonist – antagonists of human neuropeptide S receptor cAMP signaling. Q6W5P4. AID 1461. Potency, µM (doses to about 38.3 µM), for inactives: top-dose activity change, negative = inhibition, most hits filed as inhibitors. CHO-NPSR cells, cAMP TR-FRET, antagonist mode. actives 1% (n = 220,000); note: potency is the fitted concentration of half-maximal effect; % is set by controls: 0 for no effect and ±100 for the full control effect; nearly all actives have a fitted effect of over 50% in size
Target sequence (Q6W5P4 whole entry, looked up): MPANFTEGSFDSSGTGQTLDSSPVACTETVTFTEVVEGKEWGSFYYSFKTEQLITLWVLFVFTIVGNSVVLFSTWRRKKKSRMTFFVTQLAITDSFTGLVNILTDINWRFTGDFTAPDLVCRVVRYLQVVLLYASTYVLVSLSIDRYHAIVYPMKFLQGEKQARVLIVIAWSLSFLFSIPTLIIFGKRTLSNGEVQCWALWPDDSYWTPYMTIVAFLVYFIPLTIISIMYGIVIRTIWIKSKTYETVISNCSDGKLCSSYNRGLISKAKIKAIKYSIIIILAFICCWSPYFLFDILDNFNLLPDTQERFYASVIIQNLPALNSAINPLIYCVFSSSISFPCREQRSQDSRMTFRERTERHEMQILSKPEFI
LMNA splice mod – changes lamin A minigene splicing in HeLa cells; HeLa LMNA splicing GFP/RFP minigene ratio, 48 h; Potency, µM (doses to about 46.1 µM), without a hit: at the top dose ratio change, negative = inhibition, actives largely listed as inhibitors; actives 0.01% (n = 200,000); active = well fitted inhibition curve with a large enough effect in the signal ratio, with a control signal flat, not every such curve was filed as active; inconclusive = small, poorly fitted or top-dose-only effect, or effect the other way, or a change in a side signal; the % refers to the signal ratio; note: potency is the fitted concentration of half-maximal effect; % is set by controls: 0 for no effect and ±100 for the full control effect
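Read-out is the ratio of GFP to DsRed2 object intensity, acquired by 488 nm laser-scanning cytometry on HeLa lamin A-EGFP minigene reporter cells. Compound incubation 48 hrs at 37 °C in Opti-MEM with 2% FBS; DMSO 0.5% final.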
HTT ATP protect – cytoprotection in Huntington HTT-Q103 PC12 cell model. PC12 HTT-Q103 induced, cytoprotection, ATP luminescence, 40 h. Potency, µM (series often up to 56.4 µM), inactives show cytoprotection (ATP increase), actives largely listed as activators. actives 0.14% (n = 230,000). AID 1471; note: potency is the fitted concentration of half-maximal effect; % of control where 0% means no effect; nearly all actives have a fitted effect of over 45% in size
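Readout: ATPlite luminescence (ATP level). Model: stable PC12, inducible Htt exon1 Q103-GFP. Inducer: tebufenozide, 100 nM final. Compounds: dose series. No G418 in medium.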
IMPase Li cell – membrane-permeable IMPase blocker, potentiated with lithium; CHO-M1 cells, IP1 TR-FRET (IP-One), carbachol + lithium; Potency, µM (series often up to 59.4 µM), without a hit: at the top dose activity, negative = IMPase inhibition, actives largely listed as inhibitors; AID 1457; actives 0.35% (n = 210,000);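 note: IP1 builds up when IMPase is blocked and the TR-FRET signal falls; potency is the fitted concentration of half-maximal effect; plate controls were basal vehicle for no effect and high inhibitor control for full effect; nearly all actives have a fitted effect of over 50% in size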
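IP1 accumulation measured by competitive TR-FRET in lysed CHO-M1 cells after 30 min compound exposure at 37C, with a small lithium addition to potentiate weak responses. Hill-equation AC50 from ratio and donor-channel data.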
HTT aggregate – mutant huntingtin aggregation inhibition. PC12 HttQ103-GFP aggregates, Acumen cytometry, 40 h. Potency, µM (highest dose often 46.1 µM), for inactives: at the highest dose activity change, negative = inhibition, usual class: inhibitors. actives 1.1% (n = 220,000); note: potency is the fitted concentration of half-maximal effect; % is set by controls: 0 for no effect and ±100 for the full control effect; nearly all actives have a fitted effect of over 60% in size
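PC12/HTTQ103-GFP, ecdysone-inducible; teb 100 nM; cpd qHTS titration; GFP aggregates read on laser cytometer, Ex 488/Em 500-530 nm.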
Starred values were filed as active, the others as inactive; ? = inconclusive; . = no result shown; ! = not confirmed by another sample; [ ] = remark or other dose. In the library only some 1.6% were active in any assay of this set; here they are far more common. Unless noted, calls come from the whole dose curve; as a rule, active = well fitted curve in the direction sought with a large enough effect; inconclusive = small, poorly fitted or top-dose-only effect, or another doubt; inactive = no such curve, though single readings can be large; an effect the other way counts as inactive or inconclusive.

SMILES | IMPase cell inh | NPSR antagonist | LMNA splice mod | HTT ATP protect | IMPase Li cell | HTT aggregate
Clc1ccc2c(NCc3ccco3)ncnc2c1 | 1 | -8%[46.1 µM] | ? | -12% | 33%[38.3 µM] | 14µM*
O=c1cc(CN2CCN(c3ccccc3F)CC2)c2cc3c(cc2o1)CCCC3 | -8 | -5%[46.1 µM] | 16% | 1.1µM* | 36%[38.3 µM] | 0.63µM*
CCNc1ncc2nc(-c3ccccc3)c(=O)n(CCC#N)c2n1 | . | . | -13% | -16% | -20% | .
COCC#Cc1ccc(C2NC(C(=O)O)CCC2C)cc1 (stereo not given) | . | . | . | -48%[10 µM] | . | .
O=C1c2cccc([N+](=O)[O-])c2C(=O)N1CCO | . | 5% | . | -20% | -9% | 1%
O=c1[nH]c(=O)n(Cc2ccccc2)c2c1C(C(F)(F)F)(C(F)(F)F)N=C(c1ccco1)N2 | -2 | -9%[46.1 µM] | 4% | -37% | 5%[38.3 µM] | ?
CCCCCCn1c(NCC)nc2c1c(=O)n(C)c(=O)n2C | 3 | -5%[46.1 µM] | ? | -42%[0.074 µM] | 11%[38.3 µM] | 4µM*
CC(=O)Cc1nsc(NC(=O)c2ccc(-c3cc(C(F)(F)F)ccc3Cl)o2)n1 | 0 | -19%[46.1 µM] | -21% | 0% | 16%[38.3 µM] | 2µM*
O=C(CCCn1c(=O)c2ccccc2n(Cc2ccccc2)c1=O)NCc1ccco1 | 4 | -16%[46.1 µM] | -4% | 11% | -14%[38.3 µM] | 14%[9.22 µM]
O=c1c(Br)c(Br)cnn1-c1ccccc1 | . | 10µM* | ? | -97%[10 µM] | ? | 5.6µM*
CCN1/C(=C/c2cc[n+](CCCS(=O)(=O)[O-])c3ccccc23)Sc2ccccc21 | . | -55% | ? | 35%[10 µM] | 45% | -29%
Cc1ccc(NS(=O)(=O)c2ccc(C(=O)N3CCN(c4ccccn4)CC3)cc2)cc1 | -2 | -9%[46.1 µM] | ? | -14% | 43%[38.3 µM] | 11µM*
O=Nc1c(-c2c(O)[nH]c3ccccc23)[nH]c2ccccc12 | 20 | 5%[46.1 µM] | ? | 1.3µM*! | 33% | .
O=C(N/N=C\c1cn(-c2ccccc2)nc1-c1ccccc1)c1ccc(Br)o1 | 18 | -29%[46.1 µM] | ? | -49% | 14%[38.3 µM] | 25µM*
Nc1ccccc1-c1n[nH]c(=S)s1 | . | ? | -24%[46 µM] | -55% | 13µM* | 15%
CCCc1c(OCCCOc2ccc(OCC(=O)O)cc2)ccc(CC=O)c1O | -7 | . | . | -2% | 4% | .
COc1ccc(S(=O)(=O)N(C(=O)c2ccco2)c2cc3sc(=O)oc3c3ccccc23)cc1 | . | -12% | -1% | -4%[10 µM] | 11% | 19%
Cc1cccc(-n2c3nc(=O)[nH]c(=O)c-3cc3cc([N+](=O)[O-])ccc32)c1 | . | 18% | ? | 26%[10 µM] | 11% | 21%
CC(C)COC(=O)CNc1n[nH]c(=S)[nH]c1=O | ? | ? | 16% | 9% | ? | 18%
O=C1C=CC2(OCCCO2)C(Br)=C1CO | . | . | . | -76% | 9% | .
C/C(=N\OCC(=O)Nc1ccc2c(c1)OCCO2)c1ccc2c(c1)OCCO2 | -19 | -6%[46.1 µM] | -20% | -13%[10 µM] | . | 28µM*
Cc1nc2c(-c3ccc(Cl)cc3)c(C)[nH]n2c(=O)c1Cc1ccccc1 | . | -43% | . | -123% | 9% | 10µM*
COc1ccc(N/N=C(\C#N)C(=N)SCc2ccccc2)cc1 | . | 14% | ? | ? | -2% | 7.9µM*
OCCNc1ncnc2ccc(Br)cc12 | ? | 4%[46.1 µM] | ? | -3% | . | 9%
CCN1CCN(Cc2c(O)ccc3c2O/C(=C\c2ccc(C)cc2)C3=O)CC1 | . | 10µM* | ? | 4%[10 µM] | 2% | 13%
SMILES | IMPase cell inh | NPSR antagonist | LMNA splice mod | HTT ATP protect | IMPase Li cell | HTT aggregate
Cc1cc(Cc2c(C)c(C)c(Cc3cc(C)cc(C(C)(C)C)c3O)c(C)c2C)c(O)c(C(C)(C)C)c1 | . | . | . | -2%[10 µM] | 28% | .
O=C(N/N=C/c1cc(Cl)ccc1O)C(=O)Nc1ccccc1OC(F)(F)C(F)F | . | -16% | ? | . | -17% | ?
CCOC(=O)c1cnc(-n2nc(C)cc2C)nc1NCCc1ccccc1 | -5 | 13µM* | ? | -70% | 15%[38.3 µM] | 13µM*
O=C(NC1CCCCC1)C(c1cccnc1)N(C(=O)CCl)c1ccc(F)cc1 (stereo not given) | . | -23% | ? | -71%[10 µM] | 7% | 6.3µM*
CC1CCC(C(C)C)C(OC(=O)Cn2c(-c3ccccc3)[n+](C)c3ccccc32)C1 (stereo not given) | 3 | ? | ? | -49%[10 µM] | 11% | 11µM*
O=S1(=O)C=C(Sc2nc3ccccc3s2)c2ccccc21 | 15 | 10µM* | ? | 2µM* | 50%[38.3 µM] | 4.5µM*
COC(=O)Cc1ccc2sc(-c3ccccc3)nc2c1 | . | -14% | 16% | 10%[10 µM] | -18% | 7%
CC(=O)OCC(=O)c1c[nH]c2ccccc12 | . | -29% | ? | -24% | 0% | -2%
COc1ccc(-c2nnc(SCC(=O)Nc3cc(C)on3)o2)cc1 | . | -5% | ? | 3%[10 µM] | -5% | -14%
CC(C)[C@@H]1NC(=O)[C@H](CCCCN)NC(=O)[C@H](Cc2c[nH]c3ccccc23)NC(=O)[C@H](Cc2ccc(O)cc2)NC(=O)[C@H](C)N(C)C(=O)[C@H](Cc2ccccc2)NC1=O | 10 | . | . | -12%[1.9 µM] | . | .
CC1Cc2cc(/C(O)=C3/C(=O)C(=O)N(CCCn4ccnc4)C3c3cccnc3)ccc2O1 (stereo not given) | -20 | 14%[46.1 µM] | 1% | 3% | 11µM* | 2%
COc1ccc2nc(SC)c(C#N)cc2c1 | . | ? | . | 2%[10 µM] | 11µM* | 2%[9.22 µM]
COc1ccc(C(=O)CSc2nnc(Cn3cnc4ccccc43)o2)cc1 | -6 | -6%[46.1 µM] | ? | -12%[10 µM] | 26%[38.3 µM] | 10µM*
CCOC(=O)c1cnc2cc3c(cn2c1=O)CCCC3 | -1 | -5%[46.1 µM] | 8% | -12% | 1%[38.3 µM] | 18%
COc1ccc(-c2nc3cnc(OC)nc3n(CCc3ccccc3)c2=O)cc1 | . | . | 0% | -23% | 7.1µM* | .
COc1cccc(C(=O)Oc2c(CN3CCOCC3)cc(Cl)c3cccnc23)c1 | 11 | 10µM* | ? | -93%[10 µM] | 39%[38.3 µM] | 11µM*
